Consider 48 compounds from ChEMBL document CHEMBL1157539, “Thousands of chemical starting points for antimalarial lead identification” (Nature, 2010).

What all share (assay type): functional
Test [1] concerns Plasmodium falciparum. Description: GSK_TCMDC: Inhibition of Plasmodium falciparum 3D7 in whole red blood cells, using parasite LDH activity as an index of growth. Test compounds present at 2uM.
Test [2] has as its system Plasmodium falciparum. Description: GSK_TCMDC: Inhibition of Plasmodium falciparum Dd2 in whole red blood cells, using parasite LDH activity as an index of growth. Test compounds present at 2uM.
For the next test, the system named is HepG2. Briefly: GSK_TCMDC: Percent inhibition of human HepG2 cell line. Test compounds present at 10uM.

Take `Cc1ccccc1C1CCN(C2CCC(NC(=O)/C=C/c3cc(F)cc(F)c3)CC2)CC1` (centres undefined): the Inhibition (as a rule, the drop in the measured response relative to a control, in per cent) with Plasmodium falciparum [1] worked out at 99%; with Plasmodium falciparum [2], 33%; with HepG2, 53%.
The matching figures for `O=C(Nc1ccc(F)cc1)c1ccc(C(=O)NC2CCN(CC3CCCCC3)CC2)cc1.O=C(O)C(F)(F)F`: 99%, 0% and 34%.
For `CC(=O)Nc1nc(C(=O)Nc2ccc(-c3cccc(-c4nc5cc(F)ccc5[nH]4)c3)cc2)cs1` the same measures were 94%, 29% and 86%.
For `Cc1cc2c(cc1C(F)(F)F)N(C(=O)Nc1cccc(C(=O)NC3CCN(Cc4ccccc4)CC3)c1)CC2` the same measures were 91%, 0% and 19%.
With `O=C(Nc1ccc(OC2CCN(Cc3ccsc3)CC2)c(Cl)c1)c1cccs1.O=C(O)C(F)(F)F`, the values for the Inhibition in the test with Plasmodium falciparum [1], in the test on Plasmodium falciparum [2] and in the test with HepG2 were 94%, 93% and 16%, respectively.
As to `Cl.NC1=NC(Cc2ccccc2)N(c2ccc(Cl)cc2)C(N)=N1` (centres undefined), the Inhibition worked out at 93% in the test on Plasmodium falciparum [1], 4% with Plasmodium falciparum [2] and 21% with HepG2.
For `O=C(C=Cc1ccc(Cl)c(Cl)c1)NCCCCCN1CCC(CCNS(=O)(=O)c2ccc(F)cc2)CC1` the same measures were 88%, 0% and 36%.
The matching figures for `Cc1cccc2nc(-c3ccc(-c4ccc(CNCC5CCCO5)cc4)s3)[nH]c12.O=C(O)C(F)(F)F` (centres undefined): 100%, 96% and 11%.
The matching figures for `NC1CCN(Cc2ccc(-c3ccc(-c4nc5ccccc5[nH]4)s3)cc2)C1.O=C(O)C(F)(F)F` (centres undefined): 100%, 99% and 32%.
As to `CN1CCN(C(C(=O)NCc2cc(Cl)cc(Cl)c2)c2ccc(NC(=O)Nc3ccccc3)cc2)CC1.O=C(O)C(F)(F)F` (centres undefined), the results for the Inhibition in the test on Plasmodium falciparum [1], in the test on Plasmodium falciparum [2] and in the test with HepG2 were 98%, 43% and 23%, respectively.
For `CCc1nc(N)nc(N)c1CCCOc1ccccc1Cl.Cl` the same measures were 92%, 13% and 61%.
For `CCCN(CCC)CCCCC(C)Nc1c2ccc(Cl)cc2nc2ccc(OC)cc12.Cl` (centres undefined) the same measures were 100%, 100% and 42%.
For `Cc1nc(-c2nc(N3CCC(O)CC3)ncc2-c2ccsc2)sc1C` the same measures were 83%, 35% and 6%.
In the case of `CCC(Cc1ccccc1)c1cc(O)c(Cc2ccc(-c3ccccc3)cc2)c(=O)o1` (centres undefined), the values for the Inhibition in the test with Plasmodium falciparum [1], in the test with Plasmodium falciparum [2] and in the test on HepG2 were 89%, 0% and 3%, respectively.
Regarding `O=C(/C=C/c1ccc(C(F)(F)F)cc1)NCCCCCN1CCN(C(=O)Nc2ccc(F)c(Cl)c2)CC1`, the Inhibition is on record as 89% with Plasmodium falciparum [1], 0% in the test on Plasmodium falciparum [2] and 35% with HepG2.
For `Cc1cc2c(cc1C(F)(F)F)N(C(=O)Nc1cc(C(=O)NC3CCN(Cc4ccccc4)C3)cc(C(F)(F)F)c1)CC2.Cl` (centres undefined) the same measures were 100%, 97% and 22%.
The matching figures for `CCC(=O)Nc1ccc(C(O)CN2CCC3(C=Cc4ccccc4O3)CC2)cc1` (centres undefined): 93%, 47% and 48%.
The matching figures for `COCCNC(=O)c1ccc(OC2CCN(CC(C)=Cc3ccccc3)CC2)c(Cl)c1`: 94%, 95% and 18%.
For `NC(=O)C1CCN(Cc2ccc(-c3ccc(-c4nc5cc(C(F)(F)F)ccc5[nH]4)cc3)cc2)CC1.O=C(O)C(F)(F)F`, the Inhibition in the test with Plasmodium falciparum [1] stood at 100%; in the test on Plasmodium falciparum [2], 90%; in the test on HepG2 it was 25%.
The matching figures for `COc1cc(Cc2cnc(N)nc2N)cc(CC(C)O)c1O` (centres undefined): 93%, 2% and 0%.
For `CCCCCCN1CCC(NCc2ccc(CN(C)C)cc2)CC1.O=C(O)C(F)(F)F` the same measures were 92%, 26% and 18%.
As to `CCCCNC(=O)[C@@H](NC(=O)c1ccc(O)c(-c2ccc(Cl)c(Cl)c2)c1)C(C)C`, the Inhibition was determined as 97% with Plasmodium falciparum [1], 98% in the test on Plasmodium falciparum [2] and 0% in the test with HepG2.
For `COc1cccc(CN2CCCC(OC(c3ccccc3)c3ccccc3)C2)c1O.O=C(O)C(F)(F)F` (centres undefined) the same measures were 90%, 73% and 19%.
The matching figures for `CN(C)Cc1ccc2cc(NC(=O)c3ccc(-c4ccc(Cl)cc4)cc3)ccc2n1.O=C(O)C(F)(F)F`: 86%, 30% and 60%.
For `CNc1ccc(CNCc2ccc(-c3ccc(-c4nc5cc(C(F)(F)F)ccc5[nH]4)cc3)cc2)cc1.O=C(O)C(F)(F)F` the same measures were 100%, 98% and 53%.
Regarding `COCCn1c(Sc2ccc(C#N)c([N+](=O)[O-])c2)nnc1-c1ccc(N(C)C)cc1`, the Inhibition with Plasmodium falciparum [1] worked out at 89%; in the test on Plasmodium falciparum [2], 66%; in the test with HepG2, 2%.
The matching figures for `CCCN(Cc1nnc(-c2ccco2)o1)C(=O)C1CCCN(C(=O)c2ccc(Cl)cc2)C1` (centres undefined): 96%, 96% and 0%.
Consider `CN(c1ccc2c(c1)nc(NCc1ccc(F)cc1)n2C)c1ccnc(Nc2ccc(CS(C)(=O)=O)cc2)n1.Cl`, for which the Inhibition is given as 97% with Plasmodium falciparum [1], 79% in the test with Plasmodium falciparum [2] and 48% in the test with HepG2.
For `COc1cc2ncnc(Nc3ccc(OCc4ccccc4Br)c(Cl)c3)c2cc1OC.Cl` the same measures were 96%, 6% and 25%.
For `O=C(/C=C/c1ccc(C(F)(F)F)cc1)NCCCCCN1CCC(c2c[nH]c3ccccc23)CC1` the same measures were 100%, 22% and 96%.
For `COc1cc(-n2c(CN3CCCC3)nc3cc(-c4ccc(Cl)cc4)sc3c2=O)ccc1OCCN1CCCC1.O=C(O)C(F)(F)F` the same measures were 94%, 90% and 66%.
Regarding `COc1ccc(NC(=O)[C@H](Cc2ccccc2)Nc2cc(C)nc(NCCOc3ccccc3)n2)cc1.O=C(O)C(F)(F)F`, the Inhibition in the test with Plasmodium falciparum [1] is recorded as 98%; in the test with Plasmodium falciparum [2] it was 25%; in the test on HepG2, 11%.
For `Cc1ccccc1C1CCN(C2CCC(NC(=O)/C=C/c3cccc(C(F)(F)F)c3)CC2)CC1` (centres undefined) the same measures were 100%, 54% and 96%.
The matching figures for `CC(C)C[C@@H]1C(=O)N[C@H](C2Cc3ccccc3C2)C(=O)N1[C@@H](C(=O)O)c1ccc(F)cc1F`: 98%, 0% and 10%.
Turning to `COc1cc(C)nc2ccc(NC(=O)COCC(=O)Nc3ccc4nc(C)cc(OC)c4c3)cc12`, the Inhibition amounted to 100% in the test with Plasmodium falciparum [1], 41% in the test on Plasmodium falciparum [2] and 67% in the test on HepG2.
For `COc1c(CNCCCCCCNCc2c(OC)c(OC)c3ccccc3c2OC)c(OC)c2ccccc2c1OC.CS(=O)(=O)O` the same measures were 96%, 98% and 100%.
For `CCOc1ccc(NC(=O)c2cccc(CN3CCCN(Cc4cccc(O)c4)CC3)c2)cc1.O=C(O)C(F)(F)F` the same measures were 95%, 23% and 22%.
The matching figures for `C[C@H](Cc1ccc(S(=O)(=O)c2ccc(C[C@@H](C)NC[C@H](O)c3cccc(Cl)c3)cc2)cc1)NC[C@H](O)c1cccc(Cl)c1.Cl`: 99%, 98% and 100%.
Consider `CC(C)COc1ccc(Cl)cc1Cc1ccc(-c2nc3cc(CCN(C)C)ccc3[nH]2)o1.Cl`, for which the Inhibition with Plasmodium falciparum [1] worked out at 92%; with Plasmodium falciparum [2], 7%; in the test on HepG2, 10%.
The matching figures for `O=C(NCc1ccc(C(=O)NC2CCCCC2)cc1)c1ccc(O)c(-c2ccc(Cl)c(Cl)c2)c1`: 93%, 0% and 5%.
The matching figures for `CC(C)N1CCC(N(Cc2ccc(-c3ccc(C(F)(F)F)cc3)cc2)C(=O)Cn2c(CCc3cccc(F)c3F)cc(=O)c3c2CCC3)CC1.O=C(O)C(O)C(O)C(=O)O`: 100%, 62% and 30%.
Take `Cc1ccc(Oc2ccc(NC(=O)CNc3ccccc3N3CCCC3=O)cc2)cc1`: the values for the Inhibition in the test on Plasmodium falciparum [1], with Plasmodium falciparum [2] and with HepG2 were 98%, 97% and 14%, respectively.
The matching figures for `CC(C)CCNC(=N)c1ccc(OCCCCCOc2ccc(C(=N)NCCC(C)C)cc2)cc1.Cl`: 98%, 94% and 5%.
With `COc1ccc(/N=[N+](\[O-])c2ccccc2/[N+]([O-])=N/c2ccc(OC)cc2)cc1`, the Inhibition with Plasmodium falciparum [1] stood at 84%; with Plasmodium falciparum [2], 29%; in the test on HepG2 it was 13%.
For `NC1CCCN(Cc2cccc(-c3cccc(-c4nc5ccccc5[nH]4)c3)c2)C1.O=C(O)C(F)(F)F` (centres undefined) the same measures were 100%, 61% and 24%.
The matching figures for `c1csc(-c2nc(N3CCCCC3)ncc2-c2ccsc2)n1`: 89%, 72% and 0%.
For `O=C(/C=C/c1ccc(Cl)c(Cl)c1)NCCCCCN1CCC(NC(=S)Nc2ccc(Cl)cc2)CC1` the same measures were 99%, 41% and 62%.
For `O=C(NCCCCN1CCC(c2ccc3c(c2O)CCCC3)CC1)c1ccc(-c2ccc(Cl)cc2)cc1`, the Inhibition with Plasmodium falciparum [1] is on record as 98%; in the test with Plasmodium falciparum [2] it was 72%; in the test with HepG2 it was 97%.
